From PubChem BioAssay (NCATS)
Records with an inconclusive call do not appear. Activity calls are given as the source filed them. Calls follow the shape of the dose curve; as a rule, active = well fitted curve in the direction sought with a large enough effect; inconclusive = small, poorly fitted or top-dose-only effect, or another doubt; inactive = no such curve, though single readings can be large; an effect the other way counts as inactive or inconclusive.

Legend:
[1] = target: Aldehyde dehydrogenase, mitochondrial (Homo sapiens) (UniProt P05091); assay: qHTS for Inhibitors of the Aldehyde Dehydrogenase Family (ALDH2) Primary screen (AID 2061308); also: nearly all actives have a fitted effect of over 55% in size; also: potency is read from the fitted curve at half-maximal effect;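 as to activity change, negative = inhibition: plate controls were vehicle for no effect and reference inhibitor for full effect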
[2] = target: Retinaldehyde dehydrogenase 3 (Homo sapiens) (UniProt P47895); assay: qHTS for Inhibitors of the Aldehyde Dehydrogenase Family (ALDH1A3) Confirmatory screens (AID 2061311); also: potency is read from the fitted curve at half-maximal effect; nearly all actives have a fitted effect of over 60% in size
[3] = target: Retinaldehyde dehydrogenase 3 (Homo sapiens) (UniProt P47895); assay: qHTS for Inhibitors of the Aldehyde Dehydrogenase Family (ALDH1A3) Primary screen (AID 2061315);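 also: plate controls were DMSO vehicle for no effect and reference inhibitor for full effect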
[4] = target: Aldehyde dehydrogenase 1A1 (Homo sapiens) (UniProt P00352); assay: qHTS for Inhibitors of the Aldehyde Dehydrogenase Family (ALDH1A1) Confirmatory screens (AID 2061316); also: potency is read from the fitted curve at half-maximal effect; nearly all actives have a fitted effect of over 65% in size
[5] = BET inhibitor-based combinations targeting novel dependencies in MECOM-rearranged (r) AML: SET-2 cell line (AID 2202231); conditions: SET-2 AML cells viability, CellTiter-Glo luminescence, 48 h; viability: active compounds read low, concentration not given here; also: nearly all actives have a fitted effect of over 35% in size; also: potency is read from the fitted curve at half-maximal effect;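 as to viability: plate controls were DMSO treated cells for no effect and wells without cells for full effect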
Outline: (§1)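 A 48 hr incubation preceded viability reading by CellTiter-Glo, with 15 min room-temperature development. Dose series had 11 points; normalization used DMSO and empty wells; AUC was computed and mean-centered per line as Z-AUC.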

[6] = BET inhibitor-based combinations targeting novel dependencies in MECOM-rearranged (r) AML: OCI-AML3 cell line (AID 2202232); conditions: Potency: OCI-AML3 viability; also: nearly all actives have a fitted effect of over 35% in size; also: potency is read from the fitted curve at half-maximal effect
Outline: as §1

[7] = BET inhibitor-based combinations targeting novel dependencies in MECOM-rearranged (r) AML: MV-4-11 cell line (AID 2202233); also: nearly all actives have a fitted effect of over 45% in size; also: potency is read from the fitted curve at half-maximal effect
Outline: (§2)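 Each compound is tested in an 11-point concentration series against 500 seeded cells/well for 48 hr. The luminescent viability signal is normalized to DMSO and blank wells, then reduced to AUC and a cell-line-centred Z-AUC.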

[8] = BET inhibitor-based combinations targeting novel dependencies in MECOM-rearranged (r) AML: HNT-34 cell line (AID 2202234); also: nearly all actives have a fitted effect of over 35% in size; also: potency is read from the fitted curve at half-maximal effect
Outline: as §2

[9] = BET inhibitor-based combinations targeting novel dependencies in MECOM-rearranged (r) AML: UCSD-AML1 cell line (AID 2202235); also: nearly all actives have a fitted effect of over 40% in size; also: potency is read from the fitted curve at half-maximal effect
Outline: as §2

[10] = BET inhibitor-based combinations targeting novel dependencies in MECOM-rearranged (r) AML: AML-191 cell line (AID 2202236; also: nearly all actives have a fitted effect of over 35% in size; also: potency is read from the fitted curve at half-maximal effect)
Outline: as §1

[11] = BET inhibitor-based combinations targeting novel dependencies in MECOM-rearranged (r) AML: AML-194 cell line (AID 2202237; also: nearly all actives have a fitted effect of over 40% in size; also: potency is read from the fitted curve at half-maximal effect)
Outline: as §1

[12] = target: Retinaldehyde dehydrogenase 3 (Homo sapiens) (UniProt P47895); assay: qHTS for Inhibitors of the Aldehyde Dehydrogenase Family (ALDH1A3) Validation screen (AID 2061312); also: % is scaled to controls: 0 for no effect and ±100 for the full control effect; nearly all actives have a fitted effect of over 45% in size

COCCOc1cnc2ccn([C@H](C)c3nnc4c(F)cc(-c5cnn(C)c5)cn34)c(=O)c2c1
inactive: Potency [1] | Potency [3] | viability [5] 70.9% | Potency [6] | Potency [7] | Potency [8] | Potency [9] | Potency [10] | Potency [11]
active: Potency [2] 12.7 µM | Potency [4] 25.2 µM

Cc1ccc(C(=O)N(CCCN)C(c2oc3cc(Cl)ccc3c(=O)c2Cc2ccccc2)C(C)C)cc1 (stereo not drawn)
inactive: Potency [1] | Potency [12] | Potency [3]

C[C@]12CC[C@@H]3c4ccc(O)c(O)c4CC[C@H]3[C@@H]1CCC2=O
active: Potency [1] 15.8 µM | Potency [2] 15.9 µM | Potency [4] 1.59 µM

COc1cc(N(C)CCN(C)C)c(N)cc1Nc1nccc(-c2cn(C)c3ccccc23)n1
inactive: Potency [1] | Potency [12] | Potency [3]

COc1cc2ncnc(N3CCC(Oc4cnc5ccccc5n4)C3)c2cc1OC (stereo not drawn)
inactive: Potency [1] | Potency [12] | Potency [3]

COc1ccc2nc(-c3cc(OC)c(OC)c(OC)c3)cc(C(=O)NCC(=O)Nc3ccc(C(C)=O)cc3)c2c1
inactive: Potency [1] | Potency [12] | Potency [3]

CC(C)(C)CC(C)(C)c1ccc(OCCOCC[N+](C)(C)Cc2ccccc2)cc1
inactive: Potency [1] | Potency [12] | Potency [3]

COc1ccc(C2=N[C@@H](c3ccc(Cl)cc3)[C@@H](c3ccc(Cl)cc3)N2C(=O)N2CCNC(=O)C2)c(OC(C)C)c1
inactive: Potency [1] | Potency [12] | Potency [3]

CC(=O)OCC(=O)[C@@]1(O)[C@H](C)C[C@H]2[C@@H]3CCC4=CC(=O)C=C[C@]4(C)[C@@]3(F)[C@@H](O)C[C@@]21C
inactive: Potency [1] | Potency [12] | Potency [3]

CC(C)(C(=O)NCC(F)(F)C(F)(F)F)C(=O)NC1C(=O)Nc2ccccc2-c2ccccc21 (stereo not drawn)
inactive: Potency [1] | Potency [12] | Potency [3]

CC(=O)Nc1nc2c(Oc3cc(-c4ccc(C(F)(F)F)cc4)ncn3)cccc2s1
inactive: Potency [1] | Potency [12] | Potency [3]

O=C(c1ccccc1)c1ccc2nc(NC(=O)c3csc(C4CCN(c5ncnc6ccsc56)CC4)n3)[nH]c2c1
inactive: Potency [1] | Potency [12] | Potency [3]

CC(NC(=O)Cc1cc(F)cc(F)c1)C(=O)NC1C(=O)N(C)c2ccccc2-c2ccccc21 (stereo not drawn)
inactive: Potency [1] | Potency [12] | Potency [3]

C[C@@H](O[C@H]1OCCN(Cc2n[nH]nc2CN(C)C)[C@H]1c1ccc(F)cc1)c1cc(C(F)(F)F)cc(C(F)(F)F)c1
inactive: Potency [1] | Potency [12] | Potency [3]

CC(=O)c1c(OCCN2CCCCC2)c(OCCC(C)c2ccc(F)cc2)c2oc(C)nc2c1C (stereo not drawn)
inactive: Potency [1] | Potency [12] | Potency [3]

C[C@@H]1C[C@H]2[C@@H]3C[C@H](F)C4=CC(=O)C=C[C@]4(C)[C@@]3(F)[C@@H](O)C[C@]2(C)[C@@]1(O)C(=O)CO
inactive: Potency [1] | Potency [12] | Potency [3]

COc1ccc2cc1Oc1ccc(cc1)C[C@H]1c3c(cc4c(c3Oc3cc5c(cc3OC)CCN(C)[C@@H]5C2)OCO4)CCN1C
inactive: Potency [1] | Potency [12] | Potency [3]

Cc1ccccc1-c1cc(N2CCN(C)CC2)ncc1N(C)C(=O)C(C)(C)c1cc(C(F)(F)F)cc(C(F)(F)F)c1
inactive: Potency [1] | Potency [12] | Potency [3]

CC(C)C1CCC(C(=O)N[C@@H](Cc2ccccc2)C(=O)O)CC1 (stereo partly drawn)
inactive: Potency [1] | Potency [12] | Potency [3]

Cc1nc2ccc(CN(C)c3ccc(C(=O)NC(CCC(=O)O)C(=O)O)s3)cc2c(=O)[nH]1 (stereo not drawn)
inactive: Potency [1] | Potency [12] | Potency [3]

Fc1ccc(C2CCNC[C@H]2COc2ccc3c(c2)OCO3)cc1 (stereo partly drawn)
inactive: Potency [1] | Potency [12] | Potency [3]

CC(C)c1nc(CN(C)C(=O)N[C@H](C(=O)N[C@@H](Cc2ccccc2)C[C@H](O)[C@H](Cc2ccccc2)NC(=O)OCc2cncs2)C(C)C)cs1
inactive: Potency [1] | Potency [12] | Potency [3]

COc1ccc(N(C(=O)Nc2c(C)cccc2C)c2cc(Nc3ccc(N4CCN(C)CC4)cc3)ncn2)c(OC)c1
inactive: Potency [1] | Potency [12] | Potency [3]

CCCSc1nc(N[C@@H]2C[C@H]2c2ccc(F)c(F)c2)c2nnn([C@@H]3C[C@H](OCCO)[C@@H](O)[C@H]3O)c2n1
inactive: Potency [1] | Potency [12] | Potency [3]

CC[C@H]1OC(=O)[C@H](C)[C@@H](O[C@H]2C[C@@](C)(OC)[C@@H](O)[C@H](C)O2)[C@H](C)[C@@H](O[C@@H]2O[C@H](C)C[C@H](N(C)C)[C@H]2O)[C@](C)(O)C[C@@H](C)C(=O)[C@H](C)[C@H]2OC(=O)O[C@@]21C
inactive: Potency [1] | Potency [12] | Potency [3]

N#Cc1ccc(COc2ccc(-c3cccc4nc(NC(=O)C5CC5)nn34)cc2)cn1
inactive: Potency [1] | Potency [12] | Potency [3]

CCC[C@H]1C[C@H](C(=O)N[C@@H]([C@@H]2O[C@@H](SC)[C@@H](O)[C@@H](O)[C@@H]2O)[C@H](C)Cl)N(C)C1
inactive: Potency [1] | Potency [12] | Potency [3]

NC(=O)N1CCC(CC(=O)N2CCC(C3c4ncc(Br)cc4CCc4cc(Cl)cc(Br)c43)CC2)CC1 (stereo not drawn)
inactive: Potency [1] | Potency [12] | Potency [3]

CCc1cc2c(cc1CC)CC(NCC(O)c1ccc(O)c3[nH]c(=O)ccc13)C2 (stereo not drawn)
inactive: Potency [1] | Potency [12] | Potency [3]

CN(C)c1nc(NC2CCC(NC(=O)c3ccc(F)c(F)c3)CC2)nc2ccccc12 (stereo not drawn)
inactive: Potency [1] | Potency [12] | Potency [3]

Cc1cc(C)c(Nc2ccnc(Nc3ccc(C#N)cc3)n2)c(C)c1
inactive: Potency [1] | Potency [12] | Potency [3]

Cc1cn(-c2cc(NC(=O)c3ccc(C)c(Nc4nccc(-c5cnccn5)n4)c3)cc(C(F)(F)F)c2)cn1
inactive: Potency [1] | Potency [12] | Potency [3]

CC(=O)N1c2ccc(-c3ccc(C(=O)O)cc3)cc2C(Nc2ccc(Cl)cc2)CC1C (stereo not drawn)
inactive: Potency [1] | Potency [12] | Potency [3]

C=CS(=O)(=O)NC1CCN(C(=O)CNc2cc(I)c(Cl)cc2OC)CC1
inactive: Potency [1] | Potency [12] | Potency [3]

CC(Oc1cc(-n2cnc3ccc(CN4CCN(C)CC4)cc32)sc1C(N)=O)c1ccccc1C(F)(F)F (stereo not drawn)
inactive: Potency [1] | Potency [12] | Potency [3]

COc1ccccc1OCCNCC(O)CCOc1cccc2[nH]c3ccccc3c12 (stereo not drawn)
inactive: Potency [1] | Potency [12] | Potency [3]

COc1cc(C(=O)O)ccc1NC(=O)C1NC(CC(C)(C)C)C(C#N)(c2ccc(Cl)cc2F)C1c1cccc(Cl)c1F (stereo not drawn)
inactive: Potency [1] | Potency [12] | Potency [3]

CC[C@H](/C=C/[C@@H](C)[C@H]1CC[C@H]2[C@@H]3CC=C4C[C@@H](O)CC[C@]4(C)[C@H]3CC[C@]12C)C(C)C
inactive: activity change, negative = inhibition [1] -2.53% [at 5.59 µM] | activity change, negative = inhibition [12] -13.7% [at 9.14 µM] | activity change, negative = inhibition [3] 15.3% [at 5.59 µM]

OC(CNCCc1c[nH]c2ccccc12)Cn1c2ccccc2c2ccccc21 (stereo not drawn)
inactive: Potency [1] | Potency [12] | Potency [3]

Cc1ccc(O)cc1Nc1ccnc(Nc2cccc(C(N)=O)c2)n1
inactive: Potency [1] | Potency [12] | Potency [3]

CC1CCN(C(c2ccc(F)cc2)c2ccc(C(C)C(=O)O)cc2-c2ccc(C(F)(F)F)cc2)CC1 (stereo not drawn)
inactive: Potency [1] | Potency [12] | Potency [3]

Cc1ccc2nc(NC(=O)CSc3nc4c(c(=O)n3-c3ccc(F)cc3)SCC4)sc2c1
inactive: Potency [1] | Potency [12] | Potency [3]

O=C(NC1CCN(CCCCC2(C(=O)NCC(F)(F)F)c3ccccc3-c3ccccc32)CC1)c1ccccc1-c1ccc(C(F)(F)F)cc1
inactive: Potency [1] | Potency [12] | Potency [3]

C=CC(=O)Nc1cccc(CN2C(=O)N(c3c(Cl)c(OC)cc(OC)c3Cl)Cc3cnc(NCCCCN(CC)CC)nc32)c1
inactive: Potency [1] | Potency [12] | Potency [3]

CN(C)CC(=O)Nc1ccc2[nH]c(=O)c3ccccc3c2c1
inactive: Potency [1] | Potency [12] | Potency [3]

CNC1CN(c2ccc3c(=O)c(C(=O)O)cn(-c4nccs4)c3n2)CC1OC (stereo not drawn)
inactive: activity change, negative = inhibition [1] 2.97% [at 11.2 µM] | activity change, negative = inhibition [12] -0.123% [at 20.1 µM] | activity change, negative = inhibition [3] -3.75% [at 11.2 µM]

COc1cc(/C=C/C(=O)N2CCN(CC(=O)N3CCCC3)CC2)cc(OC)c1OC
inactive: Potency [1] | Potency [12] | Potency [3]

NC(=O)c1nc(Nc2ccccc2)sc1NC(=O)C1CCCCC1
inactive: Potency [1] | Potency [12] | Potency [3]

N#Cc1ccc(COC[C@H]2O[C@@H](n3c(NCc4ccc(Cl)c(Cl)c4)nc4c(N)ncnc43)[C@H](O)[C@@H]2O)cc1
active: Potency [5] 7.42 µM | Potency [6] 2.63 µM | Potency [7] 14.8 µM | Potency [8] 2.95 µM | Potency [9] 2.63 µM
inactive: Potency [1] | Potency [12] | Potency [3]

CN(c1ccccc1CNc1nc(Nc2ccc3c(c2)CC(=O)N3)ncc1C(F)(F)F)S(C)(=O)=O
inactive: Potency [1] | Potency [12] | Potency [3]

Cc1cn(C2C=CC(CO)O2)c(=O)[nH]c1=O (stereo not drawn)
inactive: Potency [1] | Potency [12] | Potency [3]

OCCNC1CCCc2c1[nH]c1ccc(-c3ccccc3)cc21 (stereo not drawn)
active: Potency [5] 11.8 µM | Potency [6] 16.6 µM | Potency [7] 11.8 µM | Potency [8] 14.8 µM | Potency [10] 16.6 µM | Potency [11] 13.2 µM
inactive: Potency [1] | Potency [12] | Potency [3]

CCC(=C(c1ccc(OCCN2CCCC2)cc1)c1ccc(OCCN2CCCC2)cc1)c1ccccc1
inactive: Potency [1] | Potency [12] | Potency [3]

CC(=O)Nc1cccc2c1c(Sc1ccc(Cl)cc1)c(C)n2CC(=O)O
inactive: Potency [1] | Potency [12] | Potency [3]

CCC(=O)NS(=O)(=O)c1ccc(-c2c(-c3ccccc3)noc2C)cc1
inactive: Potency [1] | Potency [12] | Potency [3] | viability [5] 114% | Potency [6] | Potency [7] | Potency [8] | Potency [10]

C=C[C@H]1CN2CC[C@H]1C[C@H]2[C@H](O)c1ccnc2ccc(OC)cc12
inactive: Potency [1] | Potency [12] | Potency [3]

CN(C)C(=O)COC(=O)c1cc(-c2ccc(C3CCNCC3)cc2)c2ccc(-c3ccc(C(F)(F)F)cc3)cc2c1
inactive: Potency [1] | Potency [12] | Potency [3]

Cc1ccc(C(=O)N(CCCN)C(c2nc3cc(Cl)ccc3c(=O)n2Cc2ccccc2)C(C)C)cc1 (stereo not drawn)
inactive: Potency [1] | Potency [12] | Potency [3]
